Measurements taken from the supplement of paper PMC10849652.
The full data set covers some 8,800 targets. This sample favours those with a hit. About 0.5% of all pairs of compound and target were hits. Values without a mark were called inactive.

Chain of UniProt P67936 (P67936 whole entry, looked up): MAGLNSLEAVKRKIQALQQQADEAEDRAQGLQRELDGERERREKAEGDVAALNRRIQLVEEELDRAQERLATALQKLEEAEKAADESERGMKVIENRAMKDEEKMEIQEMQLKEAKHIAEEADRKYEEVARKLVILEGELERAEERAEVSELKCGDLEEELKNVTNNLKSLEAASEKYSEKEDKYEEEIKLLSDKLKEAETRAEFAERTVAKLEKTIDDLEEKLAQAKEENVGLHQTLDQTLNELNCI
Chain of UniProt Q9BRZ2 (Q9BRZ2 whole entry, looked up): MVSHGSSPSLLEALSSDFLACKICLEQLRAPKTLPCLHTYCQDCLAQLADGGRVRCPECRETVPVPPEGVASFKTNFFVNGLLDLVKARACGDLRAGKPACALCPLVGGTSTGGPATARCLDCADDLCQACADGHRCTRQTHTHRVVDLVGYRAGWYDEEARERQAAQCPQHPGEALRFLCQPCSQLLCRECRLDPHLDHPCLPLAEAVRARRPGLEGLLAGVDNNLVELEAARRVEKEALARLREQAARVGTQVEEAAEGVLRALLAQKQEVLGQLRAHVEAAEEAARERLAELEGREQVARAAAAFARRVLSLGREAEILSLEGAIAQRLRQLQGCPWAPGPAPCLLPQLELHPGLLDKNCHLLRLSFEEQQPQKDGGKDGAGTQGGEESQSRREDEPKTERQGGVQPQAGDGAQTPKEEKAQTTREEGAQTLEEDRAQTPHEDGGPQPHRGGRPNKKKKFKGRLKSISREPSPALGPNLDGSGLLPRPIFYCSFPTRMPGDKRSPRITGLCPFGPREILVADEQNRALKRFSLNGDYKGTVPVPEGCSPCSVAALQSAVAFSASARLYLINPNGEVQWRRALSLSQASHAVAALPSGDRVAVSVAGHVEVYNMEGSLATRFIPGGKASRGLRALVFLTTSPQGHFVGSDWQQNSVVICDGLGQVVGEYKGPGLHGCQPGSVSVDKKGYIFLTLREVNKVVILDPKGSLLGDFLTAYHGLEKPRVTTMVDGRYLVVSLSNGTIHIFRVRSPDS
Chain of UniProt Q15813 (Q15813 whole entry, looked up): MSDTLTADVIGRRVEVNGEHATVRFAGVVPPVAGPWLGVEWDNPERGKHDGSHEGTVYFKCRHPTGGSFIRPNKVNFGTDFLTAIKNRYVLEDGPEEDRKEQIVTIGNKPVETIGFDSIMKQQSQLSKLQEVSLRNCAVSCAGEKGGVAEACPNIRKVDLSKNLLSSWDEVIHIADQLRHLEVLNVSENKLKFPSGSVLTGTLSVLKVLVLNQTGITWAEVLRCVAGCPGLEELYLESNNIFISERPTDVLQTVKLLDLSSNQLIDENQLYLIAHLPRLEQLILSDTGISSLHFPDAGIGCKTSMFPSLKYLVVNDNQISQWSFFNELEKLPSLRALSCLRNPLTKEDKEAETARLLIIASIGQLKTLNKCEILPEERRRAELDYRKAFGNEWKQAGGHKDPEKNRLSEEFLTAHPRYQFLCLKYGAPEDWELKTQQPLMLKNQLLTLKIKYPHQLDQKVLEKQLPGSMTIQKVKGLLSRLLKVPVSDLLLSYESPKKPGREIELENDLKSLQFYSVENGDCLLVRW
Chain of UniProt Q04726 (Q04726 whole entry, looked up): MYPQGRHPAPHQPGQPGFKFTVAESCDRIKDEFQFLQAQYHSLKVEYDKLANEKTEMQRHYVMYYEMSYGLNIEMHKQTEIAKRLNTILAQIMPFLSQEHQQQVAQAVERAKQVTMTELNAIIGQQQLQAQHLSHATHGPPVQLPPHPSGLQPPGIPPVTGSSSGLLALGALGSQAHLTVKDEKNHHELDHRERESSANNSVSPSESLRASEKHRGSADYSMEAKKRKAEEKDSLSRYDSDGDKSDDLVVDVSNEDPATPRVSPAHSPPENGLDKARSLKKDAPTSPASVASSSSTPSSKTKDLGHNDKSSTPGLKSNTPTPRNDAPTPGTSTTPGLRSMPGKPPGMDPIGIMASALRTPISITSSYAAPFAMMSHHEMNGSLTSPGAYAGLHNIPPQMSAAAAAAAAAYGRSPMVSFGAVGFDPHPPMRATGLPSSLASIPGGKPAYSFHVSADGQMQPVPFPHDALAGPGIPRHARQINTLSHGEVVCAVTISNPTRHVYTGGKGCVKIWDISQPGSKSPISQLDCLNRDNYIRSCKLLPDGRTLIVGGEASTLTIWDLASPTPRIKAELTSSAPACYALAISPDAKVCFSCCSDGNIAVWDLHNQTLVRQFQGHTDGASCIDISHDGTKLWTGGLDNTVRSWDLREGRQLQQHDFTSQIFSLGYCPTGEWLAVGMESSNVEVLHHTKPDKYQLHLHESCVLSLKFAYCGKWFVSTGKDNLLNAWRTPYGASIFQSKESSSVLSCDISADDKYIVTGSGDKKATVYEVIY
Chain of UniProt P28289 (P28289 whole entry, looked up): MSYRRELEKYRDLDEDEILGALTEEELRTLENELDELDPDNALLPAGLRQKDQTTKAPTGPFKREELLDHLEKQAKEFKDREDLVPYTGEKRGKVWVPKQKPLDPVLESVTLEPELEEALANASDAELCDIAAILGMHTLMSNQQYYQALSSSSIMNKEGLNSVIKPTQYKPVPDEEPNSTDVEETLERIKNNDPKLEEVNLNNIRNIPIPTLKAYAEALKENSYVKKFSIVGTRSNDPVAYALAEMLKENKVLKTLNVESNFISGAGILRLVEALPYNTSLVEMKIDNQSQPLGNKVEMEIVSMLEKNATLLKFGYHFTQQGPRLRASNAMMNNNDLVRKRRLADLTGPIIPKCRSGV
Chain of UniProt Q9UNY4 (Q9UNY4 whole entry, looked up): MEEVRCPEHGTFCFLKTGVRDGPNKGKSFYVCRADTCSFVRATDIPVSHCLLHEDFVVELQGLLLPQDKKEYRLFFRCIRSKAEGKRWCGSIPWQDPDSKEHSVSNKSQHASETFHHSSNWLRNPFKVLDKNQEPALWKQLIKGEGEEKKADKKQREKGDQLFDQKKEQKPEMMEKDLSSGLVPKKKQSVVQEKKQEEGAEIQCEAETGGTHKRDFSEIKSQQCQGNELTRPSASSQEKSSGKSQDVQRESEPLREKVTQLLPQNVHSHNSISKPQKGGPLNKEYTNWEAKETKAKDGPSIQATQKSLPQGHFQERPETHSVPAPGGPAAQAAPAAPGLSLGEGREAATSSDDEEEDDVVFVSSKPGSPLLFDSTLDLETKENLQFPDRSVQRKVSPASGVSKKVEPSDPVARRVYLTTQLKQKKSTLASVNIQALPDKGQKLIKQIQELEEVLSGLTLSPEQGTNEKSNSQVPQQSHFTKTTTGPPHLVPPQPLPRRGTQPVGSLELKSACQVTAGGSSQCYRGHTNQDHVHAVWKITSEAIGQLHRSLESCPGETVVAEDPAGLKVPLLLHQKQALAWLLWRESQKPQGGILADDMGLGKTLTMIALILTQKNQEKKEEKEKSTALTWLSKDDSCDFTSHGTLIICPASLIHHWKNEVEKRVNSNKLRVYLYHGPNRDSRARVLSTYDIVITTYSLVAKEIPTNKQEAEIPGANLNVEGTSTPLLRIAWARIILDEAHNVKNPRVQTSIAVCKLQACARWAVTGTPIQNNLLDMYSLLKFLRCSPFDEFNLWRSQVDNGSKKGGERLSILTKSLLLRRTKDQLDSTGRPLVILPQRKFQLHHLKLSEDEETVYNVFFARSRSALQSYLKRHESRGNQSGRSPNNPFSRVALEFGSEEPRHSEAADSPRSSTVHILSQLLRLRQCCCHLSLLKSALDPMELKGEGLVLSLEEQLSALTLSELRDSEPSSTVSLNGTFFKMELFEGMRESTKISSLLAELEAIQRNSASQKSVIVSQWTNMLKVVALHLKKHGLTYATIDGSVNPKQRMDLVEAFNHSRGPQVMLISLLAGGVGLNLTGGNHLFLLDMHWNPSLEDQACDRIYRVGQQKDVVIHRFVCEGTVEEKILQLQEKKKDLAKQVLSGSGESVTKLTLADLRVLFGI
Chain of UniProt Q9H7E2 (Q9H7E2 whole entry, looked up): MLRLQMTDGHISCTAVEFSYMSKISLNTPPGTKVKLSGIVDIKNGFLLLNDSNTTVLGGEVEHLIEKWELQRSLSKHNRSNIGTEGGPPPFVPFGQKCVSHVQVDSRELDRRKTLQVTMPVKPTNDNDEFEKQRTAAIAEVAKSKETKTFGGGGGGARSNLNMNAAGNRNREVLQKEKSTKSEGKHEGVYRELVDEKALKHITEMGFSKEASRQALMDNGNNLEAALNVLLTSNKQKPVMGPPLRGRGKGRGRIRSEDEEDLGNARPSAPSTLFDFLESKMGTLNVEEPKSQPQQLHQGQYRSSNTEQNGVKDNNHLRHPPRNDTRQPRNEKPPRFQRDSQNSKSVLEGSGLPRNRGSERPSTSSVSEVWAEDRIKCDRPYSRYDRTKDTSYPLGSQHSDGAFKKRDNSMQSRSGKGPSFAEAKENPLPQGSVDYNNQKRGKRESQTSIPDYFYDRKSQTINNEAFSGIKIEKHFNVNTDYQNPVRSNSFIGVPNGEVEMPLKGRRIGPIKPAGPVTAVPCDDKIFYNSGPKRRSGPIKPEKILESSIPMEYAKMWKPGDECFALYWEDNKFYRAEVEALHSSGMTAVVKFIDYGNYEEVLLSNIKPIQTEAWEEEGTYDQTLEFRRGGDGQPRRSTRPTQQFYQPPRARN
Chain of UniProt O43493 (O43493 whole entry, looked up): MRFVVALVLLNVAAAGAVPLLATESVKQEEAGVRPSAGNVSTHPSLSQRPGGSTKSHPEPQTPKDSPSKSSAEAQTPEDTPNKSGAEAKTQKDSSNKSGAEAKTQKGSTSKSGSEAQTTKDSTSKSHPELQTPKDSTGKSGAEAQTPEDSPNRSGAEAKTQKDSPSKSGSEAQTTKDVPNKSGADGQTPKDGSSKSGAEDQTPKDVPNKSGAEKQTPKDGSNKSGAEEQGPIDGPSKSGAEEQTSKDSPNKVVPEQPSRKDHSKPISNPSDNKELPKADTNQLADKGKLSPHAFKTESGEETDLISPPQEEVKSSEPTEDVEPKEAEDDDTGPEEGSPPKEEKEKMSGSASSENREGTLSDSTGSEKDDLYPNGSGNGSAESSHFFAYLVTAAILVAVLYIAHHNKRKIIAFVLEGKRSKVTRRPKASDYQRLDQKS
Chain of UniProt Q9P0S9 (Q9P0S9 whole entry, looked up): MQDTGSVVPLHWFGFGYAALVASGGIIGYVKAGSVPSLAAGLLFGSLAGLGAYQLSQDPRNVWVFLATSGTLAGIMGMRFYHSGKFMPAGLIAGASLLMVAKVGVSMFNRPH

These targets were tested with C#Cc1cccc(Nc2ncnc3cc(OCCOC)c(OCCOC)cc23)c1 [erlotinib] (assay: log2 fold change, soluble protein after heating vs DMSO (PISA); higher = thermal stabilisation; K562 lysate, 10 uM; active = over 0.2 and 3.5 SD of the protein, either way, in both replicates (recomputed)).
Summary of the method: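 A 30 min treatment with 10 μM compound was applied to crude K562 extract at 1 mg/mL protein in PBS pH 7.4 with 1 mM MgCl2. Heating for 3 min spanned 48°C-58°C, after which aliquots were pooled, adjusted to 0.5% NP-40 at 4°C and spun at 21,000xg for 90 min. TMTpro 16plex LC-MS/MS of the supernatant, with channel sums equalised, gave values recorded as log-two fold change in thermal stability against solvent controls, from duplicates.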
Work on UBXN2B (UniProt Q14CS0) yielded a log2 fold change of -0.008. With TRAF2 isoform 2 (UniProt Q12933) the log2 fold change was 0.026. TMOD1 (UniProt P28289) was tested, and the log2 fold change was 0.002. For TPD52L2 isoform 7 (UniProt O43399), the log2 fold change was -0.044. TMEM199 (UniProt Q8N511) gave a log2 fold change of 0.002. TBCE (UniProt Q15813) gave a log2 fold change of 0.02. Work on TDRD3 isoform 3 (UniProt Q9H7E2) yielded a log2 fold change of 0.051. In the case of TRIM33 (UniProt H0Y612), the log2 fold change is reported as -0.006. TGOLN2 isoform 7 (UniProt O43493) gave a log2 fold change of -0.108. TBL3 (UniProt Q12788) gave a log2 fold change of 0.082. For TECR (UniProt Q9NZ01), the log2 fold change was 0.024. With TTK (UniProt P33981) the log2 fold change was -0.032. In the case of TBL2 (UniProt Q9Y4P3), the log2 fold change is reported as -0.019. TPP2 (UniProt P29144) showed a log2 fold change of -0.001. UBAP2 (UniProt Q5T6F2) showed a log2 fold change of -0.02. TMEM14C (UniProt Q9P0S9) was tested, and the log2 fold change was 0.027. Target TPM4 (UniProt P67936) has a log2 fold change of 0.028. Target TBK1 (UniProt Q9UHD2) has a log2 fold change of -0.005. TMPO (UniProt P42166) gave a log2 fold change of 0.026. TFPI (UniProt P10646) showed a log2 fold change of -0.069. For TRIM11 (UniProt Q96F44), the log2 fold change was 0.005. For TRIM25 (UniProt Q14258), the log2 fold change was -0.01. With TRAPPC12 (UniProt Q8WVT3) the log2 fold change was -0.049. Target TSPAN13 (UniProt O95857) has a log2 fold change of 0.002. For TLK2 isoform 2 (UniProt Q86UE8), the log2 fold change was -0.071. TDRKH (UniProt Q9Y2W6) was tested, and the log2 fold change was -0.067. TRIM33 isoform 2 (UniProt Q9UPN9) gave a log2 fold change of 0.004. With UBR4 (UniProt Q5T4S7) the log2 fold change was 0. TRIM44 (UniProt Q96DX7) showed a log2 fold change of -0.066. TMEM87A (UniProt Q8NBN3) gave a log2 fold change of -0.015. UBAP2L isoform 5 (UniProt Q14157) was tested, and the log2 fold change was -0.021. For UBTF (UniProt P17480), the log2 fold change was 0.02. TRIM56 (UniProt Q9BRZ2) gave a log2 fold change of 0.053. For TRNAU1AP (UniProt Q9NX07), the log2 fold change was 0.019. Target TLE3 isoform 4 (UniProt Q04726) has a log2 fold change of 0.005. For TPM4 isoform 2 (UniProt P67936), the log2 fold change was -0.06. In the case of TTF2 (UniProt Q9UNY4), the log2 fold change is reported as 0.043. With TUBB6 (UniProt K7ES63) the log2 fold change was -0.19. In the case of TTI1 (UniProt O43156), the log2 fold change is reported as -0.017.
